Screening results from PubChem.
The list is not random: actives were taken first. Their share in the collection is about 5.9%.
ATXN viability: cell viability loss in ATXN counter-screen; S2 cells (HEK-293 line with an ATXN2-luciferase reporter) viability, CellTiter-Fluor protease fluorescence, 24 h; Potency, µM (series often up to 56.7 µM), actives largely listed as cytotoxic; actives 0.49% (n = 400,000); AID 651635; note: nearly all actives have a fitted effect of over 40% in size
KB-3-1 cytotox: kills parental KB-3-1 adenocarcinoma cells; Potency, µM (top dose mostly 46.1 µM), most hits filed as cytotoxic; KB-3-1 viability, CellTiter-Glo ATP luminescence, 72 h; actives 1.4% (n = 400,000); AID 1347075; note: % is set by controls: 0 for no effect and ±100 for the full control effect; nearly all actives have a fitted effect of over 60% in size
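KB-3-1 parental drug-naive adenocarcinoma cells in DMEM/10% FBS, incubated 72 h at 37 C with pin-transferred compounds across a concentration series. Viability by CellTiter-Glo luminescence; concentration-response curves fitted after normalization.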
KB-V1 MDR tox: kills drug-selected multidrug resistant KB-V1 cells. AID 1347076. KB-V1 MDR cells viability, CellTiter-Glo, 72 h. Potency, µM (series often up to 46.1 µM), usual class: cytotoxic. actives 3.4% (n = 400,000); note: % is set by controls: 0 for no effect and ±100 for the full control effect; nearly all actives have a fitted effect of over 60% in size
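Cytotoxicity via CellTiter-Glo luminescence after 72 h compound exposure at 37 degrees C. Cells: drug-selected KB-V1 line, DMEM phenol-red free plus 10% FBS. Compounds tested at multiple concentrations; normalized data fitted to concentration-effect curves.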
HepG2 viability: HepG2 cytotoxicity, counter-screen for TGF-b inhibitors; HepG2 CAGA-GFP viability, ATP luminescence, 18 h; Potency, µM (titrated, usually from 46.1 µM), for inactives: at the highest dose activity change, negative = cytotoxicity, actives largely listed as cytotoxic; actives 0.76% (n = 410,000)
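HepG2 CAGA-GFP cells (1000/well, DMEM with 1% FBS) received compound, then TGF-beta at 500 pg/mL final, and were incubated 18 hours at 37 degrees C. Viability was read by CellTiter-Glo luminescence. Media-only wells were set as complete cell-killing and DMSO as no toxicity.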
ATXN2 expr inh: ATXN2 expression inhibition; HEK-293 ATXN2-luciferase reporter, luminescence, 24 h; Potency, µM (doses to about 57 µM), for the others: at the top dose activity change, negative = inhibition, hits mostly inhibitors; actives 0.72% (n = 360,000); note: % is set by controls: 0 for no effect and ±100 for the full control effect; nearly all actives have a fitted effect of over 55% in size
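ATXN2-luciferase reporter cells (luciferase flanked by upstream and downstream ATXN2 gene portions) were treated 24 h at 37 °C with compounds at up to 57 uM. SteadyGlo luminescence gave expression; GF-AFC fluorescence gave viability.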
TGFb inhibitor: blocks TGF-b signaling; HepG2 CAGA-GFP TGF-b/SMAD3 reporter, GFP fluorescence, 18 h; TGF-beta stimulated, 500 pg/mL final; actives 1.2% (n = 410,000); Potency, µM (titrated, usually from 46.1 µM), for inactives: top-dose activity, negative = inhibition, actives largely listed as inhibitors; AID 588855; note: % is set by controls: 0 for no effect and ±100 for the full control effect; nearly all actives have a fitted effect of over 65% in size
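HEPG2 CAGA-GFP reporter cells (1000/well, DMEM with 1% FBS) received compounds, then recombinant TGF-beta at 500 pg/mL final for 18 hours at 37 degrees C. Per-cell GFP summed per well was normalised to unstimulated and stimulated DMSO controls before curve fitting.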
The depositor's hits bear a star; i = inactive; ? = inconclusive; nt = no result given; ! = a repeat was not active. Calls come from the whole dose curve; as a rule, active = well fitted curve in the direction sought with a large enough effect; inconclusive = small, poorly fitted or top-dose-only effect, or another doubt; inactive = no such curve, though single readings can be large; an effect the other way counts as inactive or inconclusive. Potency is the fitted concentration of half-maximal effect.

SMILES	ATXN viability	KB-3-1 cytotox	KB-V1 MDR tox	HepG2 viability	ATXN2 expr inh	TGFb inhibitor
CCOC(=O)N1CCC(c2cc(=O)n3[nH]c(-c4ccccc4)cc3n2)CC1	i	i	i	-10%	4%	?
CCOC(=O)c1ccc(NC(=O)c2c(NCc3cc(OC)c(OC)cc3OC)sc3c2CCCC3)cc1	32µM*	i	i	-26%	-19%	0%
COc1cc(/C=N/NC(N)=S)cc(Br)c1OCc1ccccc1F	i	i	18µM*	-51%	?	?
CCOC(=O)Nc1ccc2nc(-c3cscn3)[nH]c2c1	i	2.6µM*	3.7µM*	-31%	nt	0%
O=C(Cc1ccccc1)Nc1nnc(SCC(=O)NC2CCCC2)s1	i	i	i	-2%	-11%	17%
CCOC(=O)c1cccc(NC(=O)CN2CCN(c3ccc(OC)cc3)CC2)c1	i	i	21µM*	2%	1%	?
COc1cc2c(cc1OC)CN(Cc1ccc(F)cc1)CC2	i	i	i	-10%	9%	-10%
CC(/C=N/NC(=O)c1cc(-c2ccc(Cl)cc2)nc2ccccc12)=C\c1ccco1	?	1µM*	0.92µM*	8%	1%	?
CCCCN(CCCC)S(=O)(=O)c1ccc2oc(C(=O)N3CCOCC3)c(C)c2c1	i	i	4.6µM*	-14%	-17%	-7%
CC(=O)OCC(=O)C1CCC2C3CCC4=CC(=O)C=CC4(C)C3CCC12C (centres undefined)	i	i	16µM*	-1%	-17%	-9%
Cc1ccc(S(=O)(=O)N2C[C@H]3N(C(=O)OC(C)C)N(C(=O)OC(C)C)C[C@H](OC(=O)NCC4CCCCC4)[C@@]3(O)C2)cc1	32µM*	?	?	-39%	-38%	?
CCCCCSc1nnc2c(n1)OC(c1ccc(C)s1)N(C(C)=O)c1ccccc1-2 (centres undefined)	nt	nt	nt	-65%	nt	?
CC(=O)c1ccc(NC(=O)c2ccc([N+](=O)[O-])o2)cc1	?	?	?	16µM*	nt	13µM*
CN(/N=C/c1cc(Br)cc(Br)c1O)c1cccc(C(F)(F)F)n1	nt	?	i	3.2µM*	?	?
C=C(C)COc1ccc(-c2[nH]ncc2-c2ccccc2OC)c(O)c1	?	?	?	18µM*	?	?
CN(Cc1ccccc1)CC(O)COc1ccc(CNCc2ccc(Cl)s2)cc1 (centres undefined)	?	i	i	-59%	?	13µM*
Nn1cc(-c2ccccc2)nc1SCC(=O)NCCc1ccccc1	i	i	23µM*	-22%	-13%	-30%
O=C(c1ccc(Cl)cc1)c1oc2ccccc2c1CS(=O)c1ccccc1 (centres undefined)	i	i	5.2µM*	8%	?	-1%
COC(=O)c1cccc(NC(=O)NC(=O)c2ccccc2Cl)c1	i	i	i	-3%	-12%	-11%
CCOC(=O)c1cc2c(=O)n3ccccc3nc2n(CC2CCCO2)c1=NC(=O)c1ccc(OC)cc1OC (centres undefined)	nt	i	i	-21%	1%	?
Cc1cc(Cl)ccc1OCC(=O)Nc1ccccc1CO	i	i	?	-33%	28%	-24%
CCC(Sc1nc(=O)cc(N)n1-c1ccccc1)C(=O)Nc1cc(C)on1 (centres undefined)	i	i	i	-6%	5%	-5%
CCC(=O)C1=C(c2ccc(OC)c(OC)c2)N(C(=O)CC)n2c(CC)nnc2S1	nt	nt	nt	-55%	nt	?
Cc1ccccc1-c1nn2c(=O)cc(CN3CCN(C(=O)/C=C/c4ccccc4)CC3)nc2s1	i	i	i	-20%	-3%	?
COc1cccc(-n2c(SCc3ccccc3C)nc3c([nH]c4ccccc43)c2=O)c1	i	i	23µM*	-29%	12%	?
SMILES	ATXN viability	KB-3-1 cytotox	KB-V1 MDR tox	HepG2 viability	ATXN2 expr inh	TGFb inhibitor
Cc1ccccc1C(=O)Nc1sc(C)c(C)c1C(=O)c1ccccc1	i	i	7.3µM*	-21%	-3%	?
O=C(CSc1ncccn1)N1CCN(C(c2ccccc2)c2ccccc2)CC1	i	i	18µM*	-11%	3%	-1%
COC(=O)c1ccc(C(=O)OC)c(NC(=S)N2CCCC2)c1	i	i	i	7%	1%	12%
CCCCCN1C(C(=O)c2ccccc2)=C(OC(=O)CC)c2ccccc2S1(=O)=O	?	?	i	11µM*	-20%	?
COc1cccc(-c2cc3nc(NCCN4CCCC4)n(C)c(=O)c3s2)c1	i	i	i	-17%	-21%	27%
COC(=O)c1sc2ccccc2c1-n1cccc1C(=O)C(=O)Nc1ccc(C)cc1	i	?	9.2µM*	6%	1%	-9%
COCCn1c(=S)[nH]c2cc(C(=O)N3CCN(C4CCCCC4)CC3)ccc2c1=O	i	i	i	-32%	nt	-21%
CC(=O)OCC1=C(C(=O)O)N2C(=O)C(NC(=O)c3ccc(F)cc3)C2SC1 (centres undefined)	14µM*	i	i	4%	nt	-5%
COc1ccc(C(=O)N2CCC3(CC2)c2ccccc2[C@@H](NC(=O)c2ccccn2)[C@@H]3OC)c(O)c1	i	nt	nt	nt	nt	nt
CCN(C[C@H]1N[C@@](CC)(C(=O)OC)[C@H]2C(=O)N(Cc3ccccc3)C(=O)[C@@H]12)C(=O)c1ccc(C(C)(C)C)cc1	16µM*	i	?	-65%	?	?
CCCCN1C(C(=O)c2ccccc2)=C(OC(=O)CC)c2ccccc2S1(=O)=O	?	15µM*	i	-45%	?	?
C=CCN(c1ccc(C(=O)Nc2ccc(C)c(C)c2)cc1)S(C)(=O)=O	i	i	21µM*	-21%	23%	-33%
COc1ccc(CC(N)c2csc(NC(=O)NCCc3ccccc3)n2)cc1 (centres undefined)	?	i	i	-75%	?	?
CN1C(=O)Nc2cccc3cccc1c23	i	1µM*	0.46µM*	-32%	5%	-13%
CCOc1ccccc1N1CCN(Cc2ccc(OC)c(OC)c2)CC1	i	i	16µM*	-20%	-7%	-3%
O=C(NCC1CCCCC1)c1cccc(-c2ccc(O)cc2)c1	i	i	i	-78%	-28%	13µM*
Cc1cc2ccccc2n1CCNC(=O)c1ccccc1F	i	i	i	-27%	10%	0%
